The record followed here is PubChem BioAssay (NCI).

The panel holds about 83,000 compounds, 20% with a hit somewhere; the sample as a whole holds those more often.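 Step 1: grow cells in 96-well plates. Step 2: add test compound at a single concentration. Step 3: incubate 48 h. Step 4: record percent growth.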 Unmarked numbers belong to inactive results. The source made the active and inactive calls. Rule for the calls: active = growth percent below 10; inactive = the rest.

Among the test systems are HCT-15 colon; HT29 colon; SNB-75 CNS; SNB-19 CNS; U251 CNS; PC-3 prostate; SK-MEL-5 melanoma; UACC-62 melanoma; LOX IMVI melanoma; SK-MEL-28 melanoma.
Assay in all cases: NCI-60 one-dose screen, 48 h (100 = growth as untreated, 0 = no growth, -100 = all killed)
Common to all, as to conditions: 10 µM unless noted

Consider `CCc1cccc(NC(=O)CNc2cc(S(=O)(=O)N(C)C)cc(C)c2C)c1`, for which the growth in the assay on HCT-15 colon is 106%; in the assay on HT29 colon, 104%; in the assay with SNB-75 CNS, 47%; in the assay with SNB-19 CNS it was 97.3%; in the assay on U251 CNS, 104%; with PC-3 prostate, 81.6%. The growth in the assay on SK-MEL-5 melanoma is 82.8%; with UACC-62 melanoma, 72.5%; in the assay with LOX IMVI melanoma, 89.9%; with SK-MEL-28 melanoma, 99.5%.
In the case of `CN1CCN(c2nc(-c3csc(-c4ccccc4)n3)cc3ccccc23)CC1`, the growth in the assay on HCT-15 colon was -48.6% (active); in the assay on HT29 colon, -52% (active); in the assay on SNB-75 CNS, 70.5%; in the assay with SNB-19 CNS it was 66.1%; with U251 CNS, 36.7%; in the assay with PC-3 prostate, 28.9%. For the same compound, the growth in the assay on SK-MEL-5 melanoma is 58.7%; in the assay on UACC-62 melanoma, -38.4% (active); in the assay on LOX IMVI melanoma, -80.7% (active); in the assay on SK-MEL-28 melanoma, -25.2% (active).
On to `O=C(c1ccc(O)cc1)[C@@H]1CN[C@@]2(C(=O)Nc3ccccc32)[C@H]1c1ccc(F)cc1`, for which the growth is 94.8% with HCT-15 colon; 110% with HT29 colon; 103% with SNB-75 CNS; 92.8% in the assay on SNB-19 CNS; 102% in the assay with U251 CNS; 88.8% in the assay on PC-3 prostate. Moreover, the growth in the assay on SK-MEL-5 melanoma was 101%; in the assay on UACC-62 melanoma, 86%; with LOX IMVI melanoma, 110%; in the assay with SK-MEL-28 melanoma it was 105%.
As for `COc1ccc(C2CC(c3cccc(Nc4nc(Cl)nc5cc(OC)c(OC)cc45)c3)=Nc3c(N)nc(N)nc3N2)cc1` (stereo not given), the growth with HCT-15 colon is 34.5%; in the assay with HT29 colon, 57.8%; with SNB-75 CNS it was 94.5%; in the assay on SNB-19 CNS, 70.1%; in the assay on U251 CNS, 16.9%; in the assay with PC-3 prostate it was 62.7%. Also, the growth in the assay on SK-MEL-5 melanoma was 72.1%; in the assay on UACC-62 melanoma, 95.6%; in the assay on LOX IMVI melanoma, 54.2%; in the assay on SK-MEL-28 melanoma it was 101%.
For `O=C(CSc1nnc(-c2ccc(Cl)cc2)n1-c1ccccc1)Nc1cccc(Cl)c1`, the growth with HCT-15 colon was 79.5%; in the assay on HT29 colon, 71.6%; in the assay on SNB-75 CNS, 42.5%; in the assay with SNB-19 CNS it was 80.2%; with U251 CNS, 50.2%; in the assay on PC-3 prostate, 75.5%. The growth with SK-MEL-5 melanoma was 96.4%; in the assay on UACC-62 melanoma it was 97.7%; in the assay with LOX IMVI melanoma it was 7.5% (active); in the assay on SK-MEL-28 melanoma it was 97.8%.
Consider `COc1cc(/C=C/C(=O)c2ccc(NC(=O)CSc3nnc(-c4ccc(-c5nc6ccc(Cl)cc6[nH]5)cc4)o3)cc2)cc(OC)c1OC`, for which the growth with HCT-15 colon was 53.7%; with HT29 colon, 106%; with SNB-75 CNS, 88.4%; with SNB-19 CNS, 89%; in the assay on U251 CNS, 88.5%; in the assay with PC-3 prostate, 92.2%. The growth in the assay on SK-MEL-5 melanoma is 94.1%; with UACC-62 melanoma, 74.2%; in the assay on LOX IMVI melanoma, 88.6%; in the assay on SK-MEL-28 melanoma, 88.3%.
`CCO/C=N/C1=C(C#N)C(c2ccc(F)cc2)c2sc3c(CC)cccc3c2O1` (stereo not given): the growth was 12.6% with HCT-15 colon; 10.1% in the assay with HT29 colon; 3.71% (active) in the assay with SNB-75 CNS; 21.4% in the assay on SNB-19 CNS; 21.4% with U251 CNS; 13.6% in the assay on PC-3 prostate. Further, the growth is 26.6% in the assay with SK-MEL-5 melanoma, 16.1% in the assay with UACC-62 melanoma, 14.7% in the assay on LOX IMVI melanoma and 61% in the assay on SK-MEL-28 melanoma.
Take `CCNC(=O)N1CCc2cc(OC)c(OCCc3ccc(OC)cc3)cc2C1c1ccc(OC)cc1C` (stereo not given): the growth in the assay on HCT-15 colon is 10.8%; with HT29 colon, -0.449% (active); with SNB-75 CNS, 3.67% (active); in the assay on SNB-19 CNS, 25.8%; in the assay on U251 CNS, 20.6%; with PC-3 prostate it was 27.9%. Also, the growth is -1.62% (active) in the assay with SK-MEL-5 melanoma, 19.5% with UACC-62 melanoma, 4% (active) in the assay with LOX IMVI melanoma and 46.7% in the assay on SK-MEL-28 melanoma.
For `CCCCCc1ccc(S(=O)(=O)Nc2cc(-c3csc(NC(=O)CN4CCN(CCO)CC4)n3)ccc2OC)cc1`, the growth is -9.25% (active) in the assay on HCT-15 colon; 4.51% (active) with HT29 colon; 92.6% in the assay on SNB-75 CNS; 31% with SNB-19 CNS; 2.41% (active) in the assay on U251 CNS; 48% in the assay with PC-3 prostate. Further, the growth was -88.8% (active) in the assay on SK-MEL-5 melanoma, -32.9% (active) with UACC-62 melanoma, -82.5% (active) in the assay with LOX IMVI melanoma and -60.5% (active) in the assay on SK-MEL-28 melanoma.
As to `CS(=O)(=O)c1ccc(-c2nn(-c3ccccc3)cc2/C=N/NC(=O)c2nc(N)n[nH]2)cc1`, the growth in the assay on HCT-15 colon was 88.9%; with HT29 colon, 101%; in the assay with SNB-75 CNS, 103%; in the assay with SNB-19 CNS it was 101%; with U251 CNS, 101%; with PC-3 prostate, 100%. Also, the growth with SK-MEL-5 melanoma is 98.6%; in the assay with UACC-62 melanoma, 90.8%; with LOX IMVI melanoma, 84.7%; in the assay on SK-MEL-28 melanoma, 108%.
For the compound `CCn1c(SCC(=O)Nc2cccc(C(=O)/C=C/c3ccc(Br)cc3)c2)nc2ccccc2c1=O`, the growth in the assay on HCT-15 colon is 65%; with HT29 colon, 85.4%; in the assay on SNB-75 CNS, 73.8%; with SNB-19 CNS, 85.9%; in the assay with U251 CNS it was 88.7%; in the assay with PC-3 prostate, 83.4%. The growth is 91.7% in the assay with SK-MEL-5 melanoma, 73.9% in the assay on UACC-62 melanoma, 41.9% in the assay with LOX IMVI melanoma and 98.2% in the assay with SK-MEL-28 melanoma.
Take `Cc1[nH]c(C(=O)Nc2ccccc2OCc2cccc(C(=O)N3CCC[C@@H](N)C3)c2)c(Cl)c1Cl`: the growth is -78.6% (active) in the assay with HCT-15 colon; -71.9% (active) in the assay on HT29 colon; -96.3% (active) in the assay on SNB-75 CNS; -84.4% (active) in the assay on SNB-19 CNS; -83.9% (active) in the assay on U251 CNS; -88.9% (active) with PC-3 prostate. Further, the growth in the assay with SK-MEL-5 melanoma was -97.7% (active); with UACC-62 melanoma it was -90.8% (active); in the assay with LOX IMVI melanoma it was -90% (active); in the assay on SK-MEL-28 melanoma, -84.6% (active).
As for `C=CCn1c(SCC(=O)Nc2ccc(C(=O)/C=C/c3ccc(Br)cc3)cc2)nnc1-c1c[nH]c2ccccc12`, the growth in the assay on HCT-15 colon is 93.4%; in the assay on HT29 colon, 94.1%; in the assay on SNB-75 CNS it was 95.4%; in the assay on SNB-19 CNS it was 89.1%; with U251 CNS, 87.9%; with PC-3 prostate, 68%. Also, the growth in the assay with SK-MEL-5 melanoma was 72.3%; in the assay with UACC-62 melanoma, 64.6%; in the assay with LOX IMVI melanoma, 49%; with SK-MEL-28 melanoma, 97.1%.
